Experimental data as given in PubChem BioAssay (NCATS).
Results filed as inconclusive are left out. Entries that show only a call come without a potency. Active and inactive are the calls of the source. Calls come from the whole dose curve; as a rule, active = well fitted curve in the direction sought with a large enough effect; inconclusive = small, poorly fitted or top-dose-only effect, or another doubt; inactive = no such curve, though single readings can be large; an effect the other way counts as inactive or inconclusive.

assay: MultiTox-Fluor Cytotoxicity Assay - LYMP1-001 - Dead Cells (AID 946); settings: LYMP1-001 lymphoblastoid cells, dead-cell protease fluorescence; series mostly up to 92.2 µM;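 note: cells exposed to compound for 16 h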
How it was run: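 AC50 from Hill fit of concentration-response; data normalized to DMSO (basal) and 15 uM tetraoctylammonium bromide (100%). LYMP1-001 lymphoblastoid cells, 2500/well, 16 hr compound at 37 C; dead-cell protease fluorescence, Ex/Em 485/520.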

Compound | Potency
OC[C@H]1O[C@@H]2O[C@H]3[C@H](O)[C@@H](O)[C@@H](O[C@H]4[C@H](O)[C@@H](O)[C@@H](O[C@H]5[C@H](O)[C@@H](O)[C@@H](O[C@H]6[C@H](O)[C@@H](O)[C@@H](O[C@H]7[C@H](O)[C@@H](O)[C@@H](O[C@H]1[C@H](O)[C@H]2O)O[C@@H]7CO)O[C@@H]6CO)O[C@@H]5CO)O[C@@H]4CO)O[C@@H]3CO | inactive
Cc1ccc(S(=O)(=O)O)cc1C | inactive
OCl | inactive
CCOC(C)OCC | inactive
C[C@H](CCC(=O)O)[C@H]1CC[C@H]2[C@@H]3[C@H](O)C[C@@H]4C[C@H](O)CC[C@]4(C)[C@H]3C[C@H](O)[C@]12C | inactive
CC(C)O | inactive
Oc1cccc(O)c1O | inactive
OCC(O)CO | inactive
Nc1ccc(N=Nc2ccccc2)c(N)n1 | inactive
CO/N=C(/C(=O)N[C@@H]1C(=O)N2C(C(=O)O)=C(COC(N)=O)CS[C@H]12)c1ccco1 | inactive
Oc1ccc(/C=C/c2cc(O)cc(O)c2)cc1 | inactive
ClC(Cl)Cl | inactive
Cc1ncc[nH]1 | inactive
C/C=C/C=C/C(=O)O | inactive
c1ccc2ccccc2c1 | inactive
O=P(O)(O)O | inactive
OCc1ccccc1 | inactive
NCCN | inactive
OB(O)O | inactive
CC[C@H]1OC(=O)[C@H](C)[C@@H](O[C@H]2C[C@@](C)(OC)[C@@H](O)[C@H](C)O2)[C@H](C)[C@@H](O[C@@H]2O[C@H](C)C[C@H](N(C)C)[C@H]2O)[C@](C)(O)C[C@@H](C)CN(C)[C@H](C)[C@@H](O)[C@]1(C)O | inactive
COC(=O)c1ccccc1O | inactive
CC1=CCC2CC1C2(C)C (centres undefined) | inactive
Nc1ncnc2c1ncn2[C@H]1CC[C@@H](CO)O1 | inactive
CCCCO | inactive
CCCCC | inactive
C[C@H](CCC(=O)O)[C@H]1CC[C@H]2[C@@H]3CC[C@@H]4C[C@H](O)CC[C@]4(C)[C@H]3C[C@H](O)[C@]12C | inactive
NC(N)=O | inactive
Nc1nccs1 | inactive

assay: MultiTox-Fluor Cytotoxicity Assay - LYMP1-001 - Live Cells (AID 947); settings: LYMP1-001 lymphoblastoid cells, live-cell protease fluorescence viability; series mostly up to 92.2 µM

Compound | outcome
OC[C@H]1O[C@@H]2O[C@H]3[C@H](O)[C@@H](O)[C@@H](O[C@H]4[C@H](O)[C@@H](O)[C@@H](O[C@H]5[C@H](O)[C@@H](O)[C@@H](O[C@H]6[C@H](O)[C@@H](O)[C@@H](O[C@H]7[C@H](O)[C@@H](O)[C@@H](O[C@H]1[C@H](O)[C@H]2O)O[C@@H]7CO)O[C@@H]6CO)O[C@@H]5CO)O[C@@H]4CO)O[C@@H]3CO | inactive
Cc1ccc(S(=O)(=O)O)cc1C | inactive
OCl | inactive
CCOC(C)OCC | inactive
C[C@H](CCC(=O)O)[C@H]1CC[C@H]2[C@@H]3[C@H](O)C[C@@H]4C[C@H](O)CC[C@]4(C)[C@H]3C[C@H](O)[C@]12C | inactive
CC(C)O | inactive
Oc1cccc(O)c1O | inactive
OCC(O)CO | inactive
Nc1ccc(N=Nc2ccccc2)c(N)n1 | inactive
CO/N=C(/C(=O)N[C@@H]1C(=O)N2C(C(=O)O)=C(COC(N)=O)CS[C@H]12)c1ccco1 | inactive
Oc1ccc(/C=C/c2cc(O)cc(O)c2)cc1 | inactive
ClC(Cl)Cl | inactive
Cc1ncc[nH]1 | inactive
C/C=C/C=C/C(=O)O | inactive
c1ccc2ccccc2c1 | inactive
O=P(O)(O)O | inactive
OCc1ccccc1 | inactive
NCCN | inactive
OB(O)O | inactive
CC[C@H]1OC(=O)[C@H](C)[C@@H](O[C@H]2C[C@@](C)(OC)[C@@H](O)[C@H](C)O2)[C@H](C)[C@@H](O[C@@H]2O[C@H](C)C[C@H](N(C)C)[C@H]2O)[C@](C)(O)C[C@@H](C)CN(C)[C@H](C)[C@@H](O)[C@]1(C)O | inactive
COC(=O)c1ccccc1O | inactive
CC1=CCC2CC1C2(C)C (centres undefined) | inactive
Nc1ncnc2c1ncn2[C@H]1CC[C@@H](CO)O1 | inactive
CCCCO | inactive
CCCCC | inactive
C[C@H](CCC(=O)O)[C@H]1CC[C@H]2[C@@H]3CC[C@@H]4C[C@H](O)CC[C@]4(C)[C@H]3C[C@H](O)[C@]12C | inactive
NC(N)=O | inactive
Nc1nccs1 | inactive

assay: Cell Viability - LYMP1-002 - Assay at 16 hr (AID 948); settings: LYMP1-002 lymphoblastoid cell viability; series mostly up to 92.2 µM
How it was run: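 Acute cytotoxicity is scored as a concentration-dependent fall in intracellular ATP in a human lymphoblastoid line (LYMP1-002) after 16 hr compound exposure at 37 C, measured by luciferase luminescence.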

Compound | Potency
OC[C@H]1O[C@@H]2O[C@H]3[C@H](O)[C@@H](O)[C@@H](O[C@H]4[C@H](O)[C@@H](O)[C@@H](O[C@H]5[C@H](O)[C@@H](O)[C@@H](O[C@H]6[C@H](O)[C@@H](O)[C@@H](O[C@H]7[C@H](O)[C@@H](O)[C@@H](O[C@H]1[C@H](O)[C@H]2O)O[C@@H]7CO)O[C@@H]6CO)O[C@@H]5CO)O[C@@H]4CO)O[C@@H]3CO | inactive
Cc1ccc(S(=O)(=O)O)cc1C | inactive
OCl | inactive
CCOC(C)OCC | inactive
C[C@H](CCC(=O)O)[C@H]1CC[C@H]2[C@@H]3[C@H](O)C[C@@H]4C[C@H](O)CC[C@]4(C)[C@H]3C[C@H](O)[C@]12C | inactive
CC(C)O | inactive
Oc1cccc(O)c1O | inactive
OCC(O)CO | inactive
Nc1ccc(N=Nc2ccccc2)c(N)n1 | inactive
CO/N=C(/C(=O)N[C@@H]1C(=O)N2C(C(=O)O)=C(COC(N)=O)CS[C@H]12)c1ccco1 | inactive
Oc1ccc(/C=C/c2cc(O)cc(O)c2)cc1 | inactive
ClC(Cl)Cl | inactive
Cc1ncc[nH]1 | inactive
C/C=C/C=C/C(=O)O | inactive
c1ccc2ccccc2c1 | inactive
O=P(O)(O)O | inactive
OCc1ccccc1 | inactive
NCCN | inactive
OB(O)O | inactive
CC[C@H]1OC(=O)[C@H](C)[C@@H](O[C@H]2C[C@@](C)(OC)[C@@H](O)[C@H](C)O2)[C@H](C)[C@@H](O[C@@H]2O[C@H](C)C[C@H](N(C)C)[C@H]2O)[C@](C)(O)C[C@@H](C)CN(C)[C@H](C)[C@@H](O)[C@]1(C)O | inactive
COC(=O)c1ccccc1O | inactive
CC1=CCC2CC1C2(C)C (centres undefined) | inactive
Nc1ncnc2c1ncn2[C@H]1CC[C@@H](CO)O1 | inactive
CCCCO | inactive
CCCCC | inactive
C[C@H](CCC(=O)O)[C@H]1CC[C@H]2[C@@H]3CC[C@@H]4C[C@H](O)CC[C@]4(C)[C@H]3C[C@H](O)[C@]12C | inactive
NC(N)=O | inactive
Nc1nccs1 | inactive
